PvdQ inh = P. aeruginosa PvdQ acylase inhibition. purified PvdQ acylase, fluorescence plate reader. inhibition, % at 10 µM. 340,000 compounds, 0.063% hits; in the data active = inhibition above about 30%, passing the limit was not always enough; inconclusive = no clear call, values can overlap the other calls;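 note: 0% = vehicle neutral wells and 100% = reference inhibitor wells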
F508del corr = CFTR F508del correction in bronchial cells; CFBE cells, YFP halide quenching; stimulated with forskolin plus potentiator P3; % fluorescence drop versus neutral controls; activity (quench increase), % at 7.58 µM; 350,000 compounds, 0.36% hits;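 active = mean added fluorescence quench of at least 8% versus neutral control, with both replicates also reaching 8%; inconclusive = only one of the mean or replicate conditions met; inactive = mean below 8% and not both replicates reaching 8%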;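 note: cells transiently co-express mutant CFTR-F508del with the halide-sensitive YFP; corrector assay measuring rescue of mutant channel to the surface after 24 h compound exposure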
RAD54 inh = inhibitors of human RAD54 branch migration | Q92698 | 360,000 compounds, 0.14% hits | inhibition, % at 10.4 µM | AID 602329 | RAD54 Holliday junction branch migration, FAM/BHQ fluorescence;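 active = mean normalized replicate activity at least 40 and at least half of replicates scoring 40 or more; inconclusive = only one of the two criteria met; inactive = mean below 40 and under half of replicates reaching 40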;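 note: 0% = median of neutral control wells and 100% = median of positive control wells; inhibitors cause a drop in the FAM fluorescence signal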
Target sequence (Q92698 whole entry, looked up): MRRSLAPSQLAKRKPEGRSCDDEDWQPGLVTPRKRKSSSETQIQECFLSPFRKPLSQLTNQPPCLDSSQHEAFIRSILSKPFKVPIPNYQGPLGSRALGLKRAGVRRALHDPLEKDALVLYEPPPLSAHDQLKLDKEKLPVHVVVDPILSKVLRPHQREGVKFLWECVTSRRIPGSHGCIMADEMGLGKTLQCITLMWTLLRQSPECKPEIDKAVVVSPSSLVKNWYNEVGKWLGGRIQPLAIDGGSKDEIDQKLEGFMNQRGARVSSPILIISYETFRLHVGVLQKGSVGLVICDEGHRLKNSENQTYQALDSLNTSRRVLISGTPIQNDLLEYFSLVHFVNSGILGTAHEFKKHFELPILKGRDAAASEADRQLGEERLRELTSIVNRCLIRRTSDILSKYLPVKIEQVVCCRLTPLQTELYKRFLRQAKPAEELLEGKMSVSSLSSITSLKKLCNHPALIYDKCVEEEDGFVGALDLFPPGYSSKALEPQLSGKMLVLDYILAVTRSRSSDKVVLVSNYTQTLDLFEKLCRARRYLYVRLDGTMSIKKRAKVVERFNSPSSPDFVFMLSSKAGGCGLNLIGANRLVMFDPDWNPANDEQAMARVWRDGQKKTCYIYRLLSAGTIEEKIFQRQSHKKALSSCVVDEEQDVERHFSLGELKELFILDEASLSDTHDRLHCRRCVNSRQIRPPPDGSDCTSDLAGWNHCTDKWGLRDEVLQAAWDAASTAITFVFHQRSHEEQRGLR
RAD52 anneal inh = blocks human RAD52 DNA annealing. P43351. recombinant RAD52 DNA annealing, FRET fluorescence. inhibition, % at 18.7 µM. 360,000 compounds, 0.46% hits. AID 651710;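 active = every replicate showing at least 50% inhibition; inconclusive = mean inhibition at least 50% but not in every replicate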
dFosB activator = mouse delta FosB homodimer activation; AID 493131; 340,000 compounds, 0.99% hits; purified delta FosB, TAMRA-CDK5 oligo fluorescence polarization; percent of positive-control signal above neutral wells; activation, % at 25 µM;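 active = mean activation above about 17%, with every replicate also reaching it, limit read from the data, passing the limit was not always enough; inconclusive = only one of the two conditions met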
N-glyco inh = N-linked glycosylation inhibition; D54 ERlucT glycosylation luciferase reporter, 24 h; percent of 100 nM tunicamycin response; reporter increase, % at 12.5 µM; 360,000 compounds, 0.23% hits; AID 588692;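 active = mean luciferase reporter signal, scaled so untreated is 0 and the glycosylation-blocking control 100, at or above a set limit in every replicate; inconclusive = mean reaches the limit but not every replicate does; inactive = mean below the limit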;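 note: luciferase carries N-glycosylation sites so blocking glycosylation raises the light; 0% = median of neutral control wells and 100% = median of 100 nM tunicamycin wells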
RAD52 DNA ctr = binds DNA, flagging false RAD52 inhibitor hits; 1,000 compounds, 8% hits; AC50, µM; Salmon sperm DNA/acridine orange FP displacement, DNA binding; shares compounds with RAD52 anneal inh;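 active = fitted half-maximal concentration for signal loss at or below twice the highest dose tested, in every separate run, actives reach about 64 µM in these data; inconclusive = runs disagree, or flat partial signal loss, or poor fit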
Active calls of the source: *; i = inactive; ? = inconclusive; / = not tested or not shown; ! = not active in a repeat. Most compounds without a hit are left out; they make up all but 1.5% or so of the library.

SMILES | PvdQ inh | F508del corr | RAD54 inh | RAD52 anneal inh | dFosB activator | N-glyco inh | RAD52 DNA ctr
CC(C)N1CCN(c2ccc(O)cc2)CC1 | -15 | / | 19 | 83* | -4 | -3 | i
Cc1[nH]c2ccccc2c1C1=CCNCC1 | -9 | 3 | 2 | 65* | 6 | 0 | i
O=c1c2ccccc2nc(-c2cccs2)n1-c1ccccc1 | -8 | / | 4 | / | -7 | 2 | /
CCOc1ccc(C(C)=O)cc1Cn1ccsc1=N | -13 | 1 | 12 | 64* | -3 | 0 | i
CCN1[C@@H]2Cn3c(ccc(-c4cccc(OC)c4)c3=O)[C@H]1[C@@H](C(=O)OC)[C@@H]2CO | / | 0 | 9 | 0 | / | / | /
C[C@H]1CNCCN1c1ccc(N2CC[C@@H](O)C2)c(C#N)c1 | / | 1 | / | -5 | / | / | /
NCCc1cc(O)c(O)cc1O | -5 | 0 | -3 | 90*! | -74 | 1 | i
CN1CC[C@@H]2CN[C@H](c3ccccc3Br)C[C@@H]21 | / | -3 | / | 71* | / | / | i
NC(N)=N/N=C/c1cn(-c2ccccc2)nc1-c1cccs1 | 5 | 0 | / | 88* | -26 | -6 | i
COc1cc2c(cc1OC)-c1c(OC)c(OC)cc3c1C(C2)N(C)CC3 (configuration not stated) | -2 | 4 | 62* | 71* | -8 | -1 | i
C[C@@H]1CN([C@H](C)CO)C(=O)c2c(c3ccccc3n2C)-c2ccccc2CO[C@H]1CN(C)C(=O)Oc1ccccc1 | / | 1 | / | 12 | / | / | /
O=C([O-])c1ccc(-[n+]2c(-c3ccccc3)cc(-c3ccccc3)cc2-c2ccccc2)cc1 | -10 | 0 | 14 | 57* | -10 | 4 | i
CCOC(=O)c1c(C)n(Cc2ccccc2)c2ccc(OCC(O)CNC(C)(C)C)cc12 (configuration not stated) | -9 | 2 | 22 | 52* | 1 | -6 | i
CC(C)CC#Cc1ccc([C@@H]2[C@H](CO)N3CCCCN(C(=O)Cc4ccccn4)C[C@@H]23)cc1 | / | 0 | 8 | 36 | / | / | /
COC(=O)[C@@H]1N[C@@H]2c3ccc(C4=CCCC4)c(=O)n3C[C@@H]2[C@H]1CO | / | / | -6 | -68 | / | / | /
CC12CNCC(C)(CNC1)C2O (configuration not stated) | -11 | 0 | 26 | 57* | 3 | 1 | i
Cc1cc(N2CCNC[C@@H]2C)ccc1N1CC[C@@H](O)C1 | / | -2 | / | 96* | / | / | i
COc1cc2c(cc1OC)-c1c3c(cc4c1[C@@H](C2)N(C)CC4)OCO3 | 9 | 4 | 104* | 100* | 11 | ? | i
OC12ONC(c3ccccn3)C1N1CCC2CC1 (configuration not stated) | 7 | -2 | 19 | 80* | -2 | 5 | i
C=CCN1C(=O)/C(=C/c2ccc(N3CCOCC3)o2)C(=O)NC1=S | -15 | / | -56 | / | -4 | 0 | /
COc1ccc(C#Cc2ccc([C@H]3[C@H](CO)N4CCCCN(C(=O)Cc5cccnc5)C[C@@H]34)cc2)cc1 | / | -4 | 3 | -7 | / | / | /
O=C(Cc1cccnc1)N1CCCCN2[C@@H](CO)[C@@H](c3ccc(/C=C/c4ccccc4)cc3)[C@@H]2C1 | / | 0 | -2 | -17 | / | / | /
COC(=O)[C@@H]1[C@@H](CO)[C@@H]2Cn3c(ccc(C4=CCCCC4)c3=O)[C@H]1N2C(=O)Cc1ccccn1 | / | 0 | -3 | -10 | / | / | /
CN(C)c1ccc(/C=C/C=C/c2sc3ccccc3[n+]2C)cc1 | -14 | 1 | 14 | 63* | ? | 21 | ?
COc1ccc(OC(=O)N(C)C[C@H]2OCc3ccccc3-c3c(n(C)c4ccccc34)C(=O)N([C@@H](C)CO)C[C@H]2C)cc1 | / | 3 | / | 19 | / | / | /
SMILES | PvdQ inh | F508del corr | RAD54 inh | RAD52 anneal inh | dFosB activator | N-glyco inh | RAD52 DNA ctr
CCCN1[C@@H]2Cn3c(ccc(-c4cccc(OC)c4)c3=O)[C@H]1[C@@H](C(=O)OC)[C@@H]2CO | / | 1 | / | -19 | / | / | /
COc1ccc2c(c1OC)C(=O)O[C@H]2[C@@H]1c2cc3c(cc2CCN1C)OCO3 | 8 | 3 | 0 | -8 | 1 | 1 | /
CCOC(=O)[C@@H]1[C@@H]2NC(=S)N[C@@]1(C)Oc1ccccc12 | / | -1 | -2 | 14 | / | / | /
Oc1ccc(-[n+]2c(-c3ccccc3)cc(-c3ccccc3)cc2-c2ccccc2)cc1 | 12 | 6 | 12 | 60* | -2 | 7 | i
CN(C)c1ccc(/C=C/c2cc[n+](C)c3ccccc23)cc1 | -17 | 7 | / | 64*! | 93* | 39*! | 8.3µM*
Clc1ccc2sc(C3CCNCC3)nc2c1 | -7 | 1 | 4 | 56* | 0 | -5 | i
CCN(CC)c1ccc(N=Cc2c(O)n(-c3ccccc3C)c(=O)[nH]c2=O)cc1 | 0 | / | -19 | / | -6 | 7 | /
CC[C@H]1CN2CCC1C[C@@H]2[C@@H](O)c1ccnc2ccc(OC)cc12 (some centres not stated) | -11 | 2 | 2 | -2 | 2 | -2 | /
CC=Cc1ccc2n(c1=O)C[C@H]1[C@H](CO)[C@@H](C(=O)OC)[C@@H]2N1CC1CCCC1 (mixture of isomers) | / | 0 | / | -3 | / | / | /

Screening data deposited in PubChem BioAssay by Broad Institute.
